Only some compounds are listed: those with a hit (about 5.7% of all), similar ones and a draw of the others.
Giardia killer: Giardia lamblia killing; Giardia lamblia trophozoite viability; activity change, % at 7.66 µM, hits read low; 340,000 compounds, 0.15% hits; AID 540267; in the data active = activity change below about -80%; inconclusive = between about -30% and that limit;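 also: parasites exposed to compound for two days anaerobically before the ATP read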
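Giardia lamblia trophozoites (100 cells/well) were incubated with compounds for 48 h at 37 deg C under anaerobic conditions. Viability was read as ATP content by one-step luminescence after 15-30 min at room temperature.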
PI4K2A block: blocks human PI4K2A kinase activity; Q9BTU6; purified PI4K2A, ADP-Glo luminescence, 1 h; hits give low values; activity change, negative = inhibition, % at 76.9 µM; 420,000 compounds, 0.13% hits; AID 1346378; in the data active = activity change below about -50%; inconclusive = mostly about -30% to -49%;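 also: -100% = wells without enzyme as full effect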
Target sequence (Q9BTU6 whole entry, looked up): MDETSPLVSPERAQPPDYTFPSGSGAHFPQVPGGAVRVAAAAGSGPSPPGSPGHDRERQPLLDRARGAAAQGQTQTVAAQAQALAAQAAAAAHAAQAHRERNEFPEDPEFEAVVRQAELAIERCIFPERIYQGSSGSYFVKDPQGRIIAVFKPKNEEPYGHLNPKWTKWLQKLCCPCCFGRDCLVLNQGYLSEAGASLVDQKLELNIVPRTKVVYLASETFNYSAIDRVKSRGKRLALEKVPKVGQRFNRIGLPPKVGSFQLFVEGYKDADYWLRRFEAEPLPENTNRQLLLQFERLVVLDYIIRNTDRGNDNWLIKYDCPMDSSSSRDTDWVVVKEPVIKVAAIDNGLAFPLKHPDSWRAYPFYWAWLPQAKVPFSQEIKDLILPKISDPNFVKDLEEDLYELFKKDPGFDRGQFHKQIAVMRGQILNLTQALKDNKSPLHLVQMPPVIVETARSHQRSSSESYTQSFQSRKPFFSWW
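In this quantitative HTS, ADP production by PI4K2A was quantified luminescently after 1 h at ambient temperature; 100 microM adenosine served as plate-quality control.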
KB-V1 cytotox: kills drug-selected multidrug resistant KB-V1 cells; 400,000 compounds, 3.4% hits; Potency, µM (titrated, usually from 46.1 µM), hits mostly cytotoxic; KB-V1 MDR cells viability, CellTiter-Glo, 72 h; also: potency is read from the fitted curve at half-maximal effect; nearly all actives have a fitted effect of over 60% in size
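Cytotoxicity toward P-gp-expressing KB-V1 cells was determined as loss of CellTiter-Glo luminescence after 72 h at 37 degrees C. Compounds were tested in quantitative HTS format across a concentration range, with curves fitted to normalized data.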
A549 viability: kills or reduces viability of A549 cells in Nrf2 counter-screen. Potency, µM (series often up to 46 µM), for inactives: at the top dose activity change, negative = cytotoxicity, actives largely listed as inhibitors. 390,000 compounds, 0.16% hits. A549 ARE-Fluc cells, CellTiter-Fluor viability, 18-24 h. AID 504648; also: potency is read from the fitted curve at half-maximal effect
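A549 ARE-Fluc cells in 5% FBS OPTI-MEM, 5000 cells/well, rested 2 h then exposed to compounds in concentration-response for 18-24 h at 37 °C. Viability by CellTiter-Fluor fluorescence (Ex 405/Em 525) after 30 min; luciferase luminescence (BugLite, 15 min, RT) read afterwards.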
KB-3-1 cytotox: KB-3-1 parental cell cytotoxicity | KB-3-1 viability, CellTiter-Glo ATP luminescence, 72 h | Potency, µM (titrated, usually from 46.1 µM), most hits filed as cytotoxic | 400,000 compounds, 1.4% hits | AID 1347075; also: potency is read from the fitted curve at half-maximal effect; nearly all actives have a fitted effect of over 60% in size
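Cells are dispensed, compounds pinned in, plates held at 37 °C for 72 h, then CellTiter-Glo is added and luminescence read after 10 minutes. Cell line: parental KB-3-1 in phenol-red-free DMEM, 10% FBS.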
Nrf2 block: blocks Nrf2 signaling. A549 ARE-Fluc reporter, luciferase luminescence, 18-24 h. Potency, µM (doses to about 46 µM), for inactives: at the highest dose activity change, negative = inhibition, actives largely listed as inhibitors. 360,000 compounds, 2.1% hits; also: potency is read from the fitted curve at half-maximal effect; nearly all actives have a fitted effect of over 60% in size
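Quantitative HTS in A549 cells stably bearing an antioxidant response element-firefly luciferase construct. Inhibition of Nrf2-driven transcription was scored by luminescence after 18-24 h of compound exposure at 37 °C.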
An asterisk follows results filed as active; i = inactive; ? = inconclusive; . = not tested or not shown. Unless noted, calls follow the shape of the dose curve; as a rule, active = well fitted curve in the direction sought with a large enough effect; inconclusive = small, poorly fitted or top-dose-only effect, or another doubt; inactive = no such curve, though single readings can be large; an effect the other way counts as inactive or inconclusive. Unless noted, % is scaled to controls: 0 for no effect and ±100 for the full control effect.

SMILES | Giardia killer | PI4K2A block | KB-V1 cytotox | A549 viability | KB-3-1 cytotox | Nrf2 block
CCc1cc(C(=O)Nc2cc(S(=O)(=O)N(CC)CC)ccc2N2CCOCC2)sc1C | -4.1 | -1.4 | i | -10.8% | i | -20.9%
O=C(O)c1cccs1 | . | . | i | . | i | .
COC(=O)C1CN(CCO)CCS(=O)(=O)N1Cc1cccc(Cl)c1 (centres undefined) | . | 6.1 | . | . | . | .
CN(CC(=O)NCc1ccccc1)S(=O)(=O)c1ccc2[nH]c3c(c2c1)CCCC3 | . | 3.1 | ? | -3.6% | i | -18.8%
COCCN1CCN(C(=O)c2ccc3nc(Cc4ccc(OC)c(OC)c4)oc3c2)CC1 | -1.6 | 0.7 | ? | -0.5% | 4.61µM* | ?
Cc1nn(-c2ccccc2)c2c1CC(=O)Nc1ccccc1-2 | 8.2 | -4.3 | 1.64µM* | -3.8% | 0.651µM* | ?
CCOc1ccc(NC(=O)c2cc3cc(C)ccc3n2C)cc1 | . | -0.7 | i | -0.4% | i | -1.8%
O=C(NCCc1nc2ccccc2n1CCCOc1ccccc1)C1CCCCC1 | 6.3 | . | i | -6.8% | i | ?
O=C(CSc1ccc(-c2cccnc2)nn1)Nc1ccc(Br)cc1 | -6.0 | -6.0 | ? | -13.6% | i | 7.31µM*
COc1ccc(-c2ccc(SCC(=O)NCc3ccco3)nn2)cc1OC | 11.3 | 1.2 | 9.2µM* | -2.6% | i | -9.6%
O=C(/C=C/c1cc(Br)ccc1O)c1ccco1 | ? | 0.9 | 16.4µM* | -1.2% | ? | -2.9%
Cc1cccc(N2CCN(C(=O)c3ccc4nc(-c5ccco5)c(-c5ccco5)nc4c3)CC2C)c1 (centres undefined) | 12.0 | -4.4 | i | ? | ? | 20.6µM*
C=CC[C@@]1(c2ccc(Br)cc2OC)Oc2ccccc2-c2nccnc21 | . | 4.5 | . | . | . | .
Cc1ccc(-c2c(C3C4C=CCCC4(C)C(=O)N3Cc3ccccc3)ccc3ccccc23)cc1 (centres undefined) | 8.5 | . | . | 1.4% | . | ?
Cn1c(NCc2ccco2)nc2c1c(=O)n(Cc1ccc(Br)cc1)c(=O)n2C | 11.3 | -3.2 | i | -1.3% | i | ?
CCC(=O)Nc1ccc(/C(C)=N/NC(=O)c2c(Br)c(C)nn2C)cc1 | 60.5 | -1.4 | 7.31µM* | 11.5% | i | 6.8%
CCCn1nc(NC(=O)CC(C)C)c2cc3ccccc3nc21 | -4.8 | 1.5 | 5.17µM* | 13.6% | i | 17.5%
CCOc1ccc2nc(SCC(=O)NC3CCCCC3)[nH]c2c1 | -13.3 | 4.6 | 16.4µM* | -10.8% | i | -1.8%
Cc1ccc([N+](=O)[O-])cc1NC(=O)c1ccc2c(c1)OCO2 | 3.3 | 4.0 | i | -10.5% | i | 4.4%
C=CCN(c1ccccc1OC)S(=O)(=O)c1cccc(C(=O)OC2CCOC2=O)c1 (centres undefined) | -7.2 | -9.1 | i | -1.0% | i | -14.1%
CC(=O)c1c(C)oc2ccc(N(C(=O)c3ccncc3)S(=O)(=O)c3ccc(C)cc3C)cc12 | . | 3.5 | 23.1µM* | 4.0% | ? | ?
Clc1ccc(-c2cn3c(n2)-c2ccccc2C3)cc1Cl | -9.5 | -18.2 | 14.6µM* | -3.1% | i | ?
CCc1ccc(C(C)NC(=S)NC2CCCCC2)cc1 (centres undefined) | 7.6 | -1.7 | ? | 11.9% | ? | ?
O=C(Nc1ncc([N+](=O)[O-])s1)C1CC(=O)N(c2ccc(F)cc2)C1 (centres undefined) | -86.0* | -0.3 | i | -5.3% | i | 16.1%
O=C(Cn1cnc2ccccc2c1=O)N1CCCCC1 | . | -3.1 | . | . | . | .
SMILES | Giardia killer | PI4K2A block | KB-V1 cytotox | A549 viability | KB-3-1 cytotox | Nrf2 block
O=C(Oc1ccccc1C(=O)Nc1ccccc1)c1ccccc1Br | -13.9 | 18.0 | 16.4µM* | -1.6% | 11.6µM* | -1.6%
CCOc1ccc(NC(=S)NC(=O)/C=C/c2ccc(C)cc2)c([N+](=O)[O-])c1 | 11.3 | -3.4 | 11.6µM* | -18.6% | ? | ?
CCOc1nc(-c2ccccc2)ccc1-c1noc(COC)n1 | 1.6 | 2.5 | 23.1µM* | ? | i | ?
CN(C)CC/C=C1\c2cc(F)ccc2CSc2ccccc21 | 19.4 | 4.9 | 20.6µM* | -28.4% | i | -6.3%
CCCCc1c(-c2ccccc2OC)ncn1Cc1ccc(-c2ccccc2)cc1 | . | -2.7 | 10.3µM* | . | ? | .
N#CCCN(C(=O)CSc1nc2nc(-c3cccs3)cc(C(F)(F)F)c2c(=O)[nH]1)c1ccccc1 | -5.9 | -10.0 | i | 1.6% | i | 20.6µM*
CCC(=O)N1CCc2cc(Br)cc(S(=O)(=O)CCC(=O)NCCc3cccc(C)c3)c21 | . | 0.4 | . | 2.5% | . | .
COc1ccc(C)cc1NC(=O)c1cc(C2CC2)nc2c1c(C)nn2C1CCS(=O)(=O)C1 (centres undefined) | 11.7 | -18.5 | 4.61µM* | 0.2% | i | -5.5%
Cc1csc(NC(=O)CCc2ccc(S(=O)(=O)N3CCOCC3)cc2)n1 | -0.5 | -8.5 | 23.1µM* | 7.0% | i | .
CCOC(=O)C1CCCN(c2c(C(=O)c3ccc(C)cc3)cnc3ccc(OCC)cc23)C1 (centres undefined) | -12.0 | -22.6 | . | ? | . | 23.1µM*
c1ccc(C(Cc2nc(-c3ccncc3)no2)c2ccccc2)cc1 | -8.7 | 2.4 | i | -14.7% | 11.6µM* | 8.2µM*
COc1cc(CNCCc2ccccc2)cc(Cl)c1OCc1ccccc1 | -5.7 | -10.5 | 18.4µM* | ? | ? | ?
CC[n+]1c(/C=C/Nc2ccccc2)sc2ccccc21 | 40.6 | -4.1 | ? | -8.2% | ? | -24.6%
CCOC(=O)c1ccc(N2C(=O)c3n[nH]c(-c4cccs4)c3C2c2ccc(CC)cc2)cc1 (centres undefined) | -20.2 | -2.4 | . | ? | . | 16.4µM*
COc1ccc(NC(=O)CSc2nnc(Cc3cccs3)n2-c2ccc(C)cc2)cc1 | -10.0 | 2.3 | i | -21.4% | i | -92.3%
Cc1ccc(S(=O)(=O)c2ccc([N+](=O)[O-])cn2)cc1 | 2.2 | 18.0 | 9.2µM* | -6.3% | 6.51µM* | ?
CN1CCN(S(=O)(=O)c2ccc(N(C)Cc3ccc(C(F)(F)F)cc3)c([N+](=O)[O-])c2)CC1 | 3.9 | 1.2 | i | -16.7% | i | ?
CCC(C(=O)Nc1ccccc1N1CCCC1)c1cccc(Cl)c1 (centres undefined) | . | 0.9 | . | . | . | .
CCc1c(C)c(C#N)c2nc3ccccc3n2c1NCCCN(C)C | . | -3.0 | i | . | i | .
Cc1cc(S(=O)(=O)N2CCN(Cc3noc(CCC(=O)N4CCCCC4)n3)CC2)ccc1F | . | -5.8 | i | -0.4% | i | -8.1%
